# According to publication PMC5540273 (PLoS ONE, 2017):
# Experiments:
# Conditions in all cases: concentration: 1 μM,replicates: in singlicate; n = 1
# PLK2 = test system: PLK2
# PLK3 = test system: PLK3
# PLK4 = test system: PLK4
# PRKCD = test system: PRKCD
# PRKCE = test system: PRKCE
# PRKCH = test system: PRKCH
# PRKCI = test system: PRKCI
# PRKCQ = test system: PRKCQ
# PRKD1 = test system: PRKD1
# PRKD2 = test system: PRKD2
# PRKD3 = test system: PRKD3
# PRKG1 = test system: PRKG1
# PRKG2 = test system: PRKG2
# PRKR = test system: T1, PRKR
# T1 construct: gene EIF2AK2
# PRKX = test system: PRKX
# PRP4 = test system: PRP4
# PYK2 = test system: T2, PYK2
# T2 construct: gene PTK2B
# QSK = test system: QSK
# RAF1 = test system: RAF1
# RET = test system: RET
# 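Further: KINOMEscan kinase panel screen.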
SMILES,%Inh (PLK2) [%],%Inh (PLK3) [%],%Inh (PLK4) [%],%Inh (PRKCD) [%],%Inh (PRKCE) [%],%Inh (PRKCH) [%],%Inh (PRKCI) [%],%Inh (PRKCQ) [%],%Inh (PRKD1) [%],%Inh (PRKD2) [%],%Inh (PRKD3) [%],%Inh (PRKG1) [%],%Inh (PRKG2) [%],%Inh (PRKR) [%],%Inh (PRKX) [%],%Inh (PRP4) [%],%Inh (PYK2) [%],%Inh (QSK) [%],%Inh (RAF1) [%],%Inh (RET) [%]
CC(C)Nc1cc(-c2ccc3c(N)n[nH]c3c2)nc(N)n1 [GSK2221681],0,0,0,0,0,0,11,12,0,0,0,0,42,0,79,7,0,0,0,0
C[C@@H]1CCN(C(=O)CC#N)C[C@@H]1N(C)c1ncnc2[nH]ccc12,0,0,0,18,45,12,5,0,0,0,14,14,0,0,0,0,–,0,0,–
Cc1cc(C(=O)Nc2ccc(Oc3ccc4nc(NC(=O)C5CC5)cn4n3)cc2)nn1-c1ccccc1,0,0,0,9,0,0,44,0,0,0,0,8,6,18,0,0,–,0,75,81
Cl.Cl.NC[C@H](CC1CCCCC1)NC(=O)c1cc(Br)c(-c2ccnc3[nH]ccc23)s1 [GSK1581427],0,0,15,99.5,96.6,97.7,0,90.2,64,67,82,99.3,98.5,0,96.2,78,20,5,2,25
Cc1n[nH]c2ccc(-c3cc(OC[C@@H](N)Cc4ccccc4)cnc3-c3ccoc3)cc12.O=C(O)C(F)(F)F.O=C(O)C(F)(F)F [GSK507358],0,0,0,99.8,95.5,95.9,33,95.4,91.4,99.2,100,0,0,4,84,27,40,5,0,8
O=C(NCCNc1ccnc(NCc2ccc(F)cc2)n1)c1cc2ccccc2s1 [GSK1379944],0,0,74,0,86,22,8,39,0,70,100,22,0,0,19,18,14,7,11,79
Cc1ccc2c(-c3ccncc3)c(-c3ccc(F)cc3)nn2c1.Cl [GW461484],0,0,0,8,8,0,28,21,34,55,50,30,18,0,0,0,0,1,19,14
NC(=O)c1cc(-c2ccccc2)cc2c(C3CCNCC3)c[nH]c12 [GSK301362],34,0,0,40,46,71,35,64,37,2,29,5,0,0,36,2,37,13,3,7
COc1ccc(C[C@@H](CN)NC(=O)c2cc(Br)c(-c3ccnc4[nH]ccc34)s2)cc1.Cl.Cl [GSK1389063],27,27,34,99.8,98.2,99.4,56,92.4,83,85,94.4,98.7,98.9,1,94.2,18,47,0,5,98.4
CCN(CC)CCOc1ccc(Nc2ncc3cc(-c4c(Cl)cccc4Cl)c(=O)n(C)c3n2)cc1 [SB-601273],27,52,30,0,22,0,26,27,93.3,93.6,100,0,9,18,0,31,56,95.6,97,100
CCn1c(-c2nonc2N)nc2c(C#CC(C)(C)O)nc(OCCN)cc21.Cl.Cl [GSK902056],0,0,3,81,97.9,96.5,20,89,14,14,37,39,97,0,91.6,8,9,23,0,23
O=C(NCCCN1CCOC1=O)c1cnc(NCc2cc(Cl)ccc2Cl)nc1NC1CCCC1,0,4,17,3,14,8,23,0,23,0,0,13,21,4,0,1,0,0,7,22
Cl.Cl.NC[C@H](Cc1ccc(C(F)(F)F)cc1)NC(=O)c1cc(Br)c(-c2ccnc3[nH]ccc23)s1 [GSK1487252],0,0,8,97.3,97.5,98,17,88,83,57,81,98.1,98.7,0,96,22,13,14,10,74
